The list is not random: actives were taken first. Their share in the collection is about 3.5%.
MITF inh: MITF inhibitors, primary screen, biochemical, AlphaScreen, human | AID 1259374, 2018 | 0.91% of 650,000 active | inhibition, % at 2.6 µM | Microphthalmia-associated transcription factor (Homo sapiens), O75030 | AlphaScreen MITF homodimerization, bead proximity signal; in the data active = inhibition above about 50%;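 note: 0% = vehicle wells with protein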
FBW7 act: FBW7 E3 ligase activators, primary screen, biochemical, AlphaScreen, human. normalized activity (activation), % at 26.1 µM. AlphaScreen FBW7–phospho-cyclin E peptide binding, activator screen. 0.13% of 650,000 active; in the data active = normalized activity above about 1.9%;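 note: purified mutant Fbw7 with reduced substrate affinity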
Target sequence (Q969H0 whole entry, looked up): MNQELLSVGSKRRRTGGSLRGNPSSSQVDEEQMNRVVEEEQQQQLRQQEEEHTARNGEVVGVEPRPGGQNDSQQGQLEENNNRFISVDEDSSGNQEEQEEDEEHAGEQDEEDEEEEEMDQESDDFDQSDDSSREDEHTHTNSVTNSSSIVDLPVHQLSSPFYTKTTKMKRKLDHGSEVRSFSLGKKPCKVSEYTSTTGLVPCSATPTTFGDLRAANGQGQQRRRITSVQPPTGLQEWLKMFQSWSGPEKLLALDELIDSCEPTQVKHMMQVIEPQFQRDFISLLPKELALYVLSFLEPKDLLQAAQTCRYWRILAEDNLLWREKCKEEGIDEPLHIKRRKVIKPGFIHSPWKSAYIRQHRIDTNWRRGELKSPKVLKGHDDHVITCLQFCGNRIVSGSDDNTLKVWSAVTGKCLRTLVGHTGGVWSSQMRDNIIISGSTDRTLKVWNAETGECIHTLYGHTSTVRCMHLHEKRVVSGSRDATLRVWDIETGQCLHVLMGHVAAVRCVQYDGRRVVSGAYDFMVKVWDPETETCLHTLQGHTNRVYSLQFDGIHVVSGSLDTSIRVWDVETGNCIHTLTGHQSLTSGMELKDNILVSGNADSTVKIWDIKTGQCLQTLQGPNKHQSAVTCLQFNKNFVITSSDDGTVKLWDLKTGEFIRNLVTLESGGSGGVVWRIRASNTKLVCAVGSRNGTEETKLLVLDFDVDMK
GPR151 activ: activators of human GPR151, primary screen, cell-based, PathHunter beta-arrestin, luminescence. G-protein coupled receptor 151 (Homo sapiens), Q8TDV0. PathHunter beta-arrestin GPR151 cells. activation, % at 11.2 µM. 1% of 650,000 active; in the data active = activation above about 4.9%;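 note: 0% = median of compound wells and 100% = cells with positive control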
TEAD-YAP block: TEAD-YAP interaction inhibition, primary screen, TEAD-YAP interaction inhibitor project, luminescence, HEK-TIYL cells; TEAD-Gal4/YAP UAS-luciferase luminescence; inhibition, % at 9.12 µM; 1.4% of 640,000 active; in the data active = inhibition above about 32%;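 note: 0% = median of test compound wells and 100% = reference inhibitor wells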
MITF confirm: MITF inhibitors, retest of hits, confirmation, biochemical, AlphaScreen, triplicate. shares compounds with MITF inh. AlphaScreen MITF homodimerization, biotin/His-MITF beads. inhibition, % at 2.6 µM. 16% of 4,700 active. AID 1259372, 2018;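 active = inhibition above a cutoff derived from the DMSO control wells, cut at about 28% in these data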;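 note: 0% = MITF dimer wells with DMSO only; inhibitors lower the bead chemiluminescence by keeping MITF from dimerizing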
AS interf DR: AlphaScreen optical interference compounds, dose response, counter-screen, biochemical, HTS; shares compounds with MITF inh; AlphaScreen optical interference counterscreen, cell-free; IC50, µM; 6% of 480 active; AID 1259373, 2018; call rule not given here
AlphaScreen intf2: AlphaScreen optical interference compounds, counter-screen for MITF inhibitor project, biochemical, triplicate | inhibition, % at 2.6 µM | shares compounds with MITF inh | AID 1259376, 2018 | LysRS AlphaScreen counterscreen, signal interference | 7.6% of 4,700 active;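 active = inhibition above a cutoff derived from the DMSO control wells, cut at about 30% in these data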
* hit, by the source's call; . = no result shown.

SMILES | MITF inh | FBW7 act | GPR151 activ | TEAD-YAP block | MITF confirm | AlphaScreen intf2 | others
Cc1ccc(CN(C(=S)NCC(=O)NC2CCCCC2C)C2CCCCC2)cc1 (stereo not given) | 12.1 | 0.3 | -1.1 | -10.2 | . | .
Cc1ccc2c(c1)N(CC(=O)OC(CC(C)C)C(=O)NC1CCCC1)C(=O)CO2 (stereo not given) | 54.0* | 0.2 | 0.0 | 2.7 | 2.0 | 13.8
O=C(CSCC(=O)Nc1cccc2ccccc12)Nc1ccc(Br)cc1 | 1.8 | -0.1 | 2.0 | -1.9 | . | .
CCCCN(CC)S(=O)(=O)c1ccccc1 | -26.5 | 0.1 | -0.8 | 0.3 | . | .
O=C(O)c1cc(NN=C2CCCC2)ccc1Cl | 71.8* | -0.6 | 1.3 | -20.8 | 72.8* | 0.7 | AS interf DR=>7.18
Cc1ccc(Oc2ccc(OCC(=O)NCC3CCCO3)cc2)cc1 (stereo not given) | 74.8* | 0.1 | 0.2 | 16.3 | 0.0 | 11.2
COc1cc(OC)c(OC)cc1CN1CCN(Cc2ccccn2)CC1 | 71.3* | 0.5 | -1.5 | -8.4 | 9.4 | 16.3
COc1cccc(CN2CCC(N3CCCC3)CC2)c1OC | 20.0 | -0.2 | 2.3 | 3.2 | . | .
CN(C)CCN(Cc1ccccc1)Cc1ccc(O)cc1 | 32.5 | 0.1 | -0.8 | -1.0 | . | .
O=C(c1cc2n(n1)C(C(F)(F)F)CC(c1ccc(Cl)c(Cl)c1)N2)N1CCCCC1 (stereo not given) | 3.2 | 0.0 | 1.0 | 7.9 | . | .
COc1ccccc1CNC(=O)CN1CCN(C)CC1 | 79.5* | -0.1 | 0.0 | -5.8 | 4.5 | 12.9
CCCCN(Cc1ccco1)C(=O)C(=O)Nc1ccc2nc3n(c(=O)c2c1)CCCCC3 | 75.9* | 1.0 | -1.0 | -1.7 | 7.8 | 20.9
CCOc1ccccc1CN1CCN(Cc2ccc3c(c2)OCO3)CC1 | 52.5* | 0.0 | 0.8 | 2.0 | 4.2 | -0.1
CC(=O)c1cccc(OCC(O)CNCc2cccc(C(F)(F)F)c2)c1 (stereo not given) | 57.1* | -0.2 | -0.5 | 5.0 | -3.6 | 8.1
OC(CNc1ccccc1)Cn1ccc2ccccc21 (stereo not given) | 52.4* | -0.3 | 1.2 | -6.4 | 12.7 | 25.1
Cc1cc(OC(=O)c2cccc([N+](=O)[O-])c2)ccc1N1C(=O)CCC1=O | 69.7* | 0.0 | 0.0 | -1.9 | 2.7 | 8.7
COc1cc(CN2CCN(Cc3ccco3)CC2)cc(OC)c1 | 83.1* | 0.1 | 0.9 | 2.6 | 4.1 | 20.3
COc1ccc(C(=O)N(Cc2nc(-c3ccc(C)cc3)no2)C(C)C)cc1[N+](=O)[O-] | 54.9* | 0.1 | 0.6 | -10.9 | 2.3 | 14.1
c1cc2c(cc1CN1CCN(Cc3ccc4c(c3)OCO4)CC1)OCO2 | 69.5* | 0.1 | 1.7 | 1.8 | -0.7 | 3.2
COc1ccc(Br)cc1/C=C1\N=C(c2ccc(C)cc2)OC1=O | 0.9 | 0.0 | -1.1 | -3.2 | . | .
COc1cccc(CN2CCN(C3CCC(C)CC3)CC2)c1OC (stereo not given) | 70.1* | -0.3 | -0.9 | -12.3 | 17.1 | -3.0
CCOc1ccc(C(NC(C)=O)c2cc(Cl)c3cccnc3c2O)cc1 (stereo not given) | 3.2 | -0.6 | 0.8 | 9.4 | . | .
COc1cc(C(=O)Nc2nnc(Cc3ccccc3)s2)cc(OC)c1OC | 0.2 | 0.2 | -0.8 | 2.9 | . | .
CCOC(=O)c1cccc2c1-c1ccccc1/C2=N\O | -10.7 | -0.1 | -1.4 | 11.6 | . | .
O=c1oc2ccc3ccccc3c2cc1-c1cn2c(n1)sc1cc(Cl)ccc12 | 1.3 | -0.1 | 0.8 | 6.1 | . | .
SMILES | MITF inh | FBW7 act | GPR151 activ | TEAD-YAP block | MITF confirm | AlphaScreen intf2 | others
CCOC(=O)CCCCC(=O)c1c(C)n(C(=O)c2ccc(N3C(=O)CCC3=O)cc2)c(=O)n1C(=O)c1ccc(N2C(=O)CCC2=O)cc1 | 106.7* | -1.0 | -0.6 | -7.6 | 107.0* | 88.2*
Cc1ccc(/C=c2/sc3n(c2=O)C(N)=C(C#N)C(c2ccc(C)cc2)C=3C#N)cc1 (stereo not given) | 15.7 | 0.3 | -2.5 | 4.5 | . | .
Cc1ccc(/C=C/C(=O)NCc2ccccn2)o1 | 61.0* | -0.7 | 1.5 | 0.9 | 39.0* | 19.0 | AS interf DR=>6.48
O=C1CC(=O)N(Cc2ccco2)C(=S)N1 | 70.2* | -1.0 | 0.4 | -4.8 | -10.8 | 61.6*
CCOC(=O)C1CCN(C(=O)c2sc3ncn(CC(=O)Nc4cccc(C(F)(F)F)c4)c(=O)c3c2C)CC1 | 8.5 | -0.2 | 1.8 | 5.8 | . | .
COc1ccccc1NC(=O)c1c(OC)cccc1OC | -8.2 | -0.1 | -1.0 | 14.7 | . | .
CCOc1cc(C=C2C(=O)NC(=O)NC2=O)ccc1OC | 12.0 | 0.1 | -1.5 | 14.2 | . | .
C=CCNCCOCCOc1cc(C)cc(C(C)C)c1 | 64.2* | 0.0 | 1.6 | 0.4 | 10.5 | 19.0
COc1cc(C(=O)N2CCN(Cc3cccnc3)CC2)cc(OC)c1OC | 54.0* | 0.5 | -0.4 | -3.4 | 2.1 | 0.1
Cc1nc(C)n(-c2ccc(Nc3cc(-c4ccn(C)n4)c(Cl)cn3)cc2)n1 | -11.6 | 0.2 | -0.3 | 4.6 | . | .
O=[N+]([O-])c1c(N2CCN(CCO)CC2)cc(Cl)c2nonc12 | -0.5 | -0.1 | 0.6 | 4.5 | . | .
O=C1NC(=O)C(=Nc2nc3ccccc3s2)C(=O)N1 | -0.5 | -0.2 | -0.4 | -10.6 | . | .
O=C(c1cccnc1)N1CCN(Cc2cccc(Br)c2)CC1 | 65.1* | -0.2 | 3.3 | 1.3 | 4.5 | 15.0
c1ccc2c(c1)OCC(c1nc3c(-c4ccncc4)cncc3[nH]1)O2 (stereo not given) | 61.0* | 0.1 | 0.4 | -4.5 | 39.4* | 10.0 | AS interf DR=>6.48
Cc1cccc(Oc2c(C(F)(F)F)oc3cc(OC(=O)c4cncc(Br)c4)ccc3c2=O)c1 | 4.3 | 0.0 | 0.1 | -7.6 | . | .
Cc1occc1C(=O)N1CCC(n2nccc2NC(=O)CCOc2ccccc2)CC1 | 8.1 | -0.1 | -0.6 | -2.1 | . | .
FC(F)(F)c1ccccc1CN1CCN(C2CCCC2)CC1 | 64.3* | -0.1 | 3.1 | 6.1 | -4.5 | -1.6
CC(C)c1ccc2nc(SCC(=O)N3CC(=O)Nc4ccccc43)c(C#N)cc2c1 | 19.4 | 0.2 | -0.5 | 8.3 | . | .
COc1ccc(C(=S)N2CCCCC2)cc1OC(=O)CCc1ccccc1 | 60.8* | -0.1 | 0.8 | 3.7 | 10.1 | 14.6
COCCNCCOc1ccc(C(C)C)c(C)c1 | 60.4* | -0.1 | -1.6 | 4.9 | 10.9 | 12.0
COc1cc(-c2nc(-c3ccccc3)c(-c3ccc(O)cc3)[nH]2)cc(OC)c1OC | 11.7 | -0.2 | -1.0 | 2.6 | . | .
COc1cc(CN2CCN(Cc3ccc(Br)cc3)CC2)cc2c1OCO2 | 69.4* | -0.4 | 0.1 | -4.5 | 3.5 | 17.7
CCOC(=O)Nc1cccc(NC(=O)OCC)c1 | 1.2 | 0.2 | 3.1 | -1.7 | . | .
COc1ccc(NC(=O)c2ccc3c(=O)n(-c4ccccc4)c(SCc4cccc(Cl)c4)nc3c2)cc1OC | 6.4 | -0.1 | -1.5 | 4.4 | . | .
NC(=O)c1ccccc1Nc1nc(Nc2ccc(N3CCOCC3)c(Cl)c2)ncc1Cl | -10.1 | -0.1 | 1.3 | 21.8 | . | .
CCCCN(CC)c1ncnc2sc(C)c(C)c12 | 51.4* | -0.2 | 0.3 | -0.1 | 10.4 | -2.0
